Compound activity: PubChem BioAssay, National Center for Advancing Translational Sciences (NCATS)
Shown are actives, neighbours in structure and some others; about 17% of the full set was active somewhere.
DT40 TDP1 CPT = growth inhibition of DT40 Tdp1-/-;hTDP1 cells with camptothecin (screen for TDP1 inhibitors); chicken DT40 Tdp1-/-;hTDP1 cells + 20 nM CPT, ATP luminescence, 48 h; Potency, µM (series often up to 46.2 µM), actives largely listed as inhibitors; 12% of 420,000 active; AID 686979; also: nearly all actives have a fitted effect of over 55% in size
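Chicken DT40 Tdp1-/- cells complemented with human TDP1, 400 cells/well, exposed to compounds plus 20 nM camptothecin for at least 48 h at 37 C; viability read as ATP content by CellTiter-Glo luminescence.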
DT40 TDP1 no CPT = qHTS for Inhibitors of human tyrosyl-DNA phosphodiesterase 1 (TDP1): qHTS in cells in absence of CPT; DT40 Tdp1-/- hTDP1 cells, no CPT, ATP luminescence, 48 h; Potency, µM (series often up to 46.2 µM), hits mostly inhibitors; 15% of 420,000 active; AID 686978, 2013; also: nearly all actives have a fitted effect of over 55% in size
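Chicken DT40 Tdp1-/- cells complemented with human TDP1, screened without camptothecin (DMSO vehicle only), 400 cells/well. Compounds pin-transferred, cells incubated at 37 °C for at least 48 hr. Growth read as ATP-dependent luminescence (CellTiter-Glo, 30 min at RT).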
HepG2 tox = kills HepG2 cells in TGF-b inhibitor counter-screen; Potency, µM (series often up to 46.1 µM), actives largely listed as cytotoxic; AID 588856; HepG2 CAGA-GFP viability, ATP luminescence, 18 h; 0.76% of 410,000 active
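HepG2 CAGA-GFP cells (1000/well, DMEM with 1% FBS) received compound, then TGF-beta at 500 pg/mL final, and were incubated 18 hours at 37 degrees C. Viability was read by CellTiter-Glo luminescence. Media-only wells were set as complete cell-killing and DMSO as no toxicity.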
ATXN2 expr inh = ATXN2 expression inhibition; HEK-293 ATXN2-luciferase reporter, luminescence, 24 h; Potency, µM (series often up to 57 µM), actives largely listed as inhibitors; 0.72% of 360,000 active; AID 1745845; also: nearly all actives have a fitted effect of over 55% in size
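ATXN2-luciferase reporter cells (luciferase flanked by upstream and downstream ATXN2 gene portions) were treated 24 h at 37 °C with compounds at up to 57 uM. SteadyGlo luminescence gave expression; GF-AFC fluorescence gave viability.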
ATXN viability = cell viability loss in ATXN counter-screen; S2 cells (HEK-293 line with an ATXN2-luciferase reporter) viability, CellTiter-Fluor protease fluorescence, 24 h; Potency, µM (top dose mostly 56.7 µM), actives largely listed as cytotoxic; 0.49% of 400,000 active; also: nearly all actives have a fitted effect of over 40% in size
TGFb inhibitor = blocks TGF-b signaling | HepG2 CAGA-GFP TGF-b/SMAD3 reporter, GFP fluorescence, 18 h; TGF-beta stimulated, 500 pg/mL final | Potency, µM (titrated, usually from 46.1 µM), hits mostly inhibitors | 1.2% of 410,000 active; also: nearly all actives have a fitted effect of over 65% in size
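Inhibition of TGF-beta-driven CAGA-GFP reporter expression in HEPG2 cells is measured by cellular GFP fluorescence after 18 h stimulation with 500 pg/mL recombinant TGF-beta in 1% FBS medium at 37 degrees C.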
Large screens that a line does not name were inactive; ! = not confirmed by another sample. Calls follow the shape of the dose curve; as a rule, active = well fitted curve in the direction sought with a large enough effect; inconclusive = small, poorly fitted or top-dose-only effect, or another doubt; inactive = no such curve, though single readings can be large; an effect the other way counts as inactive or inconclusive.

CC[C@H](C)/C=C(C)/C=C/C1=CC2=C(Cl)C(=O)[C@@](C)(OC(C)=O)C(=O)C2=CO1	DT40 TDP1 CPT inconclusive, DT40 TDP1 no CPT inconclusive, ATXN viability inconclusive
COC1CC(=C(c2cccs2)c2cccs2)C[N+](C)(C)C1 (configuration not stated)	DT40 TDP1 CPT inconclusive, DT40 TDP1 no CPT inconclusive (no result: HepG2 tox, TGFb inhibitor)
O=C(Nc1ccc(Cl)c(C(F)(F)F)c1)c1ccc2c(c1)CCN2S(=O)(=O)c1ccccc1	DT40 TDP1 CPT 9.2µM, DT40 TDP1 no CPT 9.2µM (no result: ATXN2 expr inh, ATXN viability)
CC1CCN(c2nc(-c3ccc(F)cc3)cc(C(F)(F)F)n2)CC1	none
CCOC(=O)C1(c2ccccc2)CCN(CCC(=O)Nc2cccc(Br)c2)CC1	DT40 TDP1 CPT inconclusive, DT40 TDP1 no CPT inconclusive, ATXN2 expr inh inconclusive, ATXN viability inconclusive, TGFb inhibitor inconclusive
CCOP(=O)(OCC)c1cccc(P(=O)(c2ccccc2)c2ccccc2)c1O	DT40 TDP1 no CPT inconclusive
CCCNC(=O)Cn1cnc2sc(C(=O)N3CCC4(CC3)OCCO4)c(C)c2c1=O	none
CC1=C2CC3C(CC=C4C[C@@H](O)CC[C@@]43C)[C@@H]2CC[C@]12O[C@@H]1C[C@H](C)CN[C@H]1[C@H]2C (some centres not stated)	none (no result: HepG2 tox, ATXN2 expr inh, ATXN viability, TGFb inhibitor)
CC(Cc1ccccc1)/[N+]([O-])=C\c1ccc(C(F)(F)F)cc1 (configuration not stated)	DT40 TDP1 CPT inconclusive, DT40 TDP1 no CPT inconclusive
CCOC(=O)C1(c2ccccc2)CCN(CCC(=O)Nc2ccc(OC)cc2)CC1	DT40 TDP1 CPT inconclusive, DT40 TDP1 no CPT inconclusive (no result: ATXN2 expr inh)
Cc1ccc(C(C#N)=Cc2ccc3c(c2)OCO3)cc1	DT40 TDP1 CPT inconclusive, DT40 TDP1 no CPT 12µM (no result: ATXN2 expr inh)
CN(Cc1ccc(OC(F)F)cc1)Cc1nc2c(Br)cc(Br)cc2c(=O)[nH]1	DT40 TDP1 CPT inconclusive, DT40 TDP1 no CPT 16.4µM, TGFb inhibitor inconclusive (no result: ATXN viability)
S=c1[nH]nc(-c2ccn[nH]2)n1-c1ccccc1Cl	none
O=c1c2ccccc2nc(/C=C/c2ccccc2)n1-c1ccccc1F	DT40 TDP1 CPT inconclusive, DT40 TDP1 no CPT inconclusive, TGFb inhibitor inconclusive (no result: ATXN2 expr inh, ATXN viability)
CN1C(=O)/C(=C\c2ccc(N3CCCCCC3)cc2)C(=O)NC1=S	DT40 TDP1 CPT inconclusive, DT40 TDP1 no CPT inconclusive (no result: ATXN2 expr inh)
O=[N+]([O-])c1ccc(Cl)cc1	none
C[C@@H]1O[C@@H](O[C@H]2C[C@@H](O)[C@]3(CO)[C@@H]4C(CC[C@]3(O)C2)[C@@]2(O)CC[C@H](C3COC(=O)C3)[C@@]2(C)C[C@H]4O)[C@H](O)[C@H](O)[C@H]1O (some centres not stated)	DT40 TDP1 no CPT inconclusive, ATXN2 expr inh 1.6µM, ATXN viability inconclusive, TGFb inhibitor inconclusive
CNCCC(Oc1ccc(C(F)(F)F)cc1)c1ccccc1 (configuration not stated)	DT40 TDP1 CPT inconclusive, DT40 TDP1 no CPT 26µM, ATXN2 expr inh 28µM!, ATXN viability 32µM
CCOC(=O)CC(NC(=O)C(Cc1ccc(N(CCCl)CCCl)cc1)NC(C)=O)C(=O)OCC (configuration not stated)	DT40 TDP1 CPT 1.5µM, DT40 TDP1 no CPT 0.52µM, ATXN viability inconclusive, TGFb inhibitor inconclusive
COc1ccc(C)cc1NC(=O)N(Cc1ccc2c(c1)OCO2)C1CCN(Cc2ccccc2)CC1	DT40 TDP1 CPT inconclusive, DT40 TDP1 no CPT 5.17µM
O=C1NC(=O)C(=Cc2cn(CCOc3ccc4c(c3)OCO4)c3ccccc23)C(=O)N1	DT40 TDP1 CPT inconclusive, DT40 TDP1 no CPT 20.6µM, ATXN2 expr inh inconclusive, TGFb inhibitor inconclusive
CN1C(=O)/C(=C/c2ccc(Cl)s2)C(=O)NC1=S	DT40 TDP1 CPT 7.3µM, DT40 TDP1 no CPT 9.2µM, ATXN2 expr inh inconclusive, ATXN viability 16µM
CCN1CCN(S(=O)(=O)c2ccc(Cl)c(C(=O)Nc3ccc(C(=O)N(CC)CC)cc3)c2)CC1	DT40 TDP1 CPT 15µM, DT40 TDP1 no CPT inconclusive
COc1cccc2c1[C@]13CCN(CC4CC4)[C@H](C2)[C@]1(OC)CCC(=O)C3	none (no result: DT40 TDP1 CPT, DT40 TDP1 no CPT, HepG2 tox, ATXN viability, TGFb inhibitor)
O=c1c2ccccc2nc(-c2ccco2)n1-c1ccncc1	ATXN viability inconclusive
Cc1c(C(=O)N2CCC3(CC2)OCCO3)sc2ncnc(N3CCN(c4ccccn4)CC3)c12	DT40 TDP1 CPT 21µM, DT40 TDP1 no CPT 16µM, ATXN2 expr inh inconclusive, ATXN viability inconclusive
